Target: MRPL14
Assay: pooled miR-30 sensor sort-seq; sequence = guide strand
Details: shRNA
Note: reference of the scale not given here.

Sequence | sensor-assay potency score (higher = more potent)
TTGTTGGAGTCGAATCTGGGGG | -0.711
TTAATTCGTGTCCCCACAGGGT | -1.22
TGAATCGCACTCAGACTCCCAG | -0.455
TTCTTATAGACATGGATGCAGC | -1.01
ATTCTTCTTATAGACATGGATG | -1.46
TTATAGACATGGATGCAGCGAG | -0.0779

Target: MRPL21
Assay: as above
Details: shRNA

Sequence | sensor-assay potency score (higher = more potent)
AATTGAACCTTCGAGAAGCAGA | -0.954
TTATCCGGAGGACAGTCTGCGG | -1.53
TTTTAGGAACATATCCTGGTAG | 0.0621
TCGAACAAGATCCTTTCCGAGG | -1.49
TTCTACTCGAACAAGATCCTTT | 0.318
TTGAAGTTTTTCCTTTTCCTGA | -0.489
TTCATTTCCAATTAAGATCAGG | -0.523
TATCCGGAGGACAGTCTGCGGG | -1.15
TTCTTCTTGAAGTTTTTCCTTT | -0.465
TTTAGGAACATATCCTGGTAGA | -0.392
TCTGTGAATTGAACCTTCGAGA | -0.658
TATCCTGGTAGATATGAAGTGC | -0.473
